Laboratory results from PubChem BioAssay (NCI).
The panel holds about 79,000 compounds, 15% with a hit somewhere; the sample as a whole holds those more often. Active and inactive are the calls of the source. Rule as the data show it: active = growth inhibition above about 70%; inactive = the rest.

How the values were obtained:
[1] = NCI Yeast Anticancer Drug Screen. Data for the rad50 strain (AID 155);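 also: 0% = growth of vehicle-only cultures of the same strain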; conditions: S. cerevisiae rad50 strain growth inhibition; at 50.0 µM; hits give high values
Outline: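 Cells are treated with compound, grown, and their growth is then scored against vehicle-only cultures of the same repair-deficient yeast strain.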

[2] = NCI Yeast Anticancer Drug Screen. Data for the mec2-1 strain (AID 157); conditions: S. cerevisiae mec2-1 strain, at 50.0 µM, hits give high values
Outline: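 Strain: mec2-1 (DNA repair/cell cycle alteration). Compound exposure, then growth measured; inhibition expressed relative to vehicle.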

[3] = NCI Yeast Anticancer Drug Screen. Data for the sgs1 mgt1 strain (AID 161);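 also: 0% = growth of cultures given vehicle only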; conditions: S. cerevisiae sgs1 mgt1 strain, at 50.0 µM, hits give high values
Outline: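 Genetically altered yeast, compound exposure, growth inhibition relative to vehicle.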

[4] = NCI Yeast Anticancer Drug Screen. Data for the cln2 rad14 strain (AID 165);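 also: 0% = growth equal to vehicle treated cultures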; conditions: S. cerevisiae cln2 rad14 strain, at 50.0 µM, hits give high values
Outline: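 Compounds are applied to the cln2 rad14 yeast strain, and growth is then compared with that of vehicle-treated cultures to give inhibition.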

[5] = NCI Yeast Anticancer Drug Screen. Data for the bub3 strain (AID 167); conditions: S. cerevisiae bub3 mutant strain, at 50.0 µM, hits give high values
Outline: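 Part of a panel of yeast mutants defective in DNA damage repair or cell cycle regulation. Each strain is grown with compound, and inhibition is calculated relative to solvent-treated cultures.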

[6] = NCI Yeast Anticancer Drug Screen. Data for the mlh1 rad18 strain (AID 175); conditions: S. cerevisiae mlh1 rad18 strain growth inhibition; at 50.0 µM; hits give high values
Outline: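 Read-out is yeast growth inhibition, calculated against vehicle-only controls. The compound was applied to a strain engineered with DNA damage repair alterations.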

Measured: growth inhibition

CCN1OCC(C)(C(=O)OC)C1C (stereo not given)
inactive: [1] -13.9% | [2] -13.1% | [3] -10.7% | [4] -31% | [5] 9.9% | [6] -21.1%

CC(C)N(CCSC(=O)N1c2ccccc2Sc2cccnc21)C(C)C
inactive: [1] -2% | [2] 0.8% | [3] -18.9% | [4] -12.3% | [5] 1.45% | [6] 1.6%

COc1ccccc1C(O)C(C)(C)C (stereo not given)
inactive: [1] 50.9% | [2] 2.45% | [3] 7.5% | [4] 8.9% | [5] 8.4% | [6] 28.9%

Cn1cc(C2NC(=O)c3ccccc3N2)c2ccccc21 (stereo not given)
inactive: [1] -25.1% | [2] -15.7% | [3] -7.1% | [4] 12% | [5] -15% | [6] -11.7%

Nc1ccc(C(=O)Nc2nccs2)cc1
inactive: [1] 8.4% | [2] 12.6% | [3] 6.8% | [4] -19.8% | [5] 14.6% | [6] 4.75%

CCN(CC)CCNc1ccc2ncn3c4ccc(OC)cc4c(=O)c1c23
inactive: [1] 4.35% | [2] -1.9% | [3] -34.9% | [4] 18.6% | [5] 20.9% | [6] 34.2%

[O-][n+]1c(CN2CCCCC2)nc2cccc3c2c1-c1ccccc1-3
inactive: [1] 33.4% | [2] 12.3% | [3] -3.5% | [4] -8.55% | [5] 20.6% | [6] 13.1%

CCc1[nH]c2ccc(C)cc2c1C(=O)c1cccnc1
inactive: [1] 5.3% | [2] -0.15% | [3] 16.4% | [4] 7.2% | [5] 21.3% | [6] 7.6%

Cc1cc(C)cc(NC(N)=S)c1
inactive: [1] 11.8% | [2] -0.25% | [3] 6.9% | [4] -5.3% | [5] 10.6% | [6] 11.7%

O=C1NC2OC(CO)C(O)C(O1)C2O (stereo not given)
inactive: [1] -9.7% | [2] 19.4% | [3] -24.9% | [4] -5% | [5] -28.8% | [6] -25%

Nc1ccc(N)c2cc(S(=O)(=O)O)ccc12
inactive: [1] 3.85% | [2] -4.8% | [3] -5.1% | [4] 6.4% | [5] -16.2% | [6] 7.9%

C=C[C@@]1(C)CCC2(O)C(CCC3C2(C)CCC[C@@]3(C)COC(=O)CC(=O)OC)C1 (stereo not given in full)
active: [1] 82.8% | [2] 72.1% | [3] 78% | [5] 76.3% | [6] 79.2%
inactive: [4] 60.5%

Cl[Si]1(Cl)Oc2ccccc2O[Si](Cl)(Cl)Oc2ccccc2O1
inactive: [1] 16.2% | [2] 10.6% | [3] 8.35% | [4] 28.6% | [5] 3.7% | [6] 10.2%

COC(=O)c1cc(C(=CCC[C@H]2CC[C@@]3(C)C(CCC4C3CC[C@@]3(C)C4CC[C@@H]3C(C)CCCC(C)C)C2)c2cc(Cl)c(O)c(C(=O)OC)c2)cc(Cl)c1O (stereo not given in full)
inactive: [1] 0% | [2] 4.1% | [3] -10% | [4] 6.6% | [5] 5.15% | [6] -18.4%

CCOC(=O)C1=C(C)Oc2cc3c(cc2C1c1ccc(OC)cc1)OCO3 (stereo not given)
inactive: [1] 3.9% | [2] 5.8% | [3] 23.5% | [4] -39.8% | [5] 31.4% | [6] 6.65%

O=C1NC(c2cccc3c2OCO3)N=C2Oc3ccccc3C=C12 (stereo not given)
inactive: [1] 9.95% | [2] 1.95% | [3] 9.45% | [4] 7.8% | [5] -4.05% | [6] -10.6%

COC(=O)c1cc(C)n(C)c(=O)c1C#N
inactive: [1] 12.6% | [2] 12.5% | [3] -0.85% | [4] 22.1% | [5] 13.9% | [6] 2.9%

CCCCCCCCCCCCCCCCOCC(COS(C)(=O)=O)OS(C)(=O)=O (stereo not given)
inactive: [1] 20% | [2] 2.15% | [3] 12.2% | [4] 33.3% | [5] 7.9% | [6] 1.5%

NC(=O)NC12CC3CC(CC(C3)C1)C2
inactive: [1] 13.3% | [2] -5.8% | [3] 13.1% | [4] -0.75% | [5] 4.9% | [6] 2.75%

O=C(CCC(=O)C1CCC/C1=N/O)Nc1ccc(Cl)cc1 (stereo not given)
inactive: [1] -40.4% | [2] -0.4% | [3] 7.4% | [4] 26.1% | [5] 9.55% | [6] 21.1%
